ChEMBL document CHEMBL1157539, “Thousands of chemical starting points for antimalarial lead identification” (Nature, 2010)

Experiments:
Type in all cases: functional
Plasmodium falciparum [1] = test: GSK_TCMDC: Inhibition of Plasmodium falciparum 3D7 in whole red blood cells, using parasite LDH activity as an index of growth. Test compounds present at 2uM
Plasmodium falciparum [2] = test: GSK_TCMDC: Inhibition of Plasmodium falciparum Dd2 in whole red blood cells, using parasite LDH activity as an index of growth. Test compounds present at 2uM
HepG2 = test: GSK_TCMDC: Percent inhibition of human HepG2 cell line. Test compounds present at 10uM.

SMILES | Inhibition (Plasmodium falciparum [1]) | Inhibition (Plasmodium falciparum [2]) | Inhibition (HepG2)
COc1cc2c(cc1N1CCN(C)CC1)N(C(=O)Nc1ccc(-c3ccncc3)c(Cl)c1Cl)CC2 | 100% | 4% | 10%
Cl.N#Cc1ccc(CCNc2nccc(-c3cccc(CN4CCNCC4)c3)n2)cc1 | 83% | 0% | 5%
Br.CC1(C)N=C(N)N=C(N)N1OCCc1ccc2ccccc2c1 | 96% | 95% | 65%
CC(=O)Nc1ncc(C(=O)Nc2cccc(-c3cccc(-c4nc5ccccc5[nH]4)c3)c2)s1 | 92% | 38% | 16%
O=C(O)C(F)(F)F.c1ccc2[nH]c(-c3ccc(-c4ccc(CNCCc5ccncc5)cc4)s3)nc2c1 | 100% | 98% | 28%
O=C(CC(c1ccccc1)c1ccccc1O)N1CCOCC1 (stereo not given) | 84% | 5% | 30%
CC(C)N1CCN(C(CN2CCN(CCCOc3ccc(-c4ccccc4)cc3)CC2)c2ccc(F)cc2)CC1.Cl (stereo not given) | 100% | 100% | 100%
CC(=O)c1cccc(NC(=O)c2ccc(Cl)c(S(=O)(=O)N3CCc4ccccc43)c2)c1 | 93% | 11% | 13%
Cc1ccc(NS(=O)(=O)c2cccs2)cc1-c1cccc(C(=O)Nc2ccc(F)cc2)c1 | 99% | 100% | 38%
Cc1nc2ccccc2c(O)c1-c1ccc(Cl)cc1 | 93% | 91% | 0%
C[C@@H](Oc1cc(-n2cnc3ccc(NC(=O)NC(C)(C)C)cc32)sc1C(N)=O)c1ccccc1Cl | 95% | 97% | 28%
CCC(NCc1ccc(-c2cncc(C(=O)NCC(C)C)c2)cc1)c1ccccc1.O=C(O)C(F)(F)F (stereo not given) | 86% | 8% | 14%
Br.CCC(CCON1C(N)=NC(N)=NC1(C)C)c1ccc(Cl)cc1 (stereo not given) | 94% | 95% | 66%
CN(CCCCN)Cc1ccc(-c2ccc(Cl)cc2)cc1 | 97% | 20% | 96%
O=c1cc(NCCCNCc2[nH]c3cc(Cl)cc(Cl)c3c2Cn2cccn2)[nH]c2ccccc12 | 86% | 2% | 5%
CCOC(=O)c1ccc(-c2cnoc2-c2cc(CC)c(OC)cc2O)o1 | 100% | 97% | 12%
CCNc1cc(C)nc(Nc2ccc(NC(=O)c3ccc(OC)c(OC)c3)cc2)n1 | 100% | 65% | 19%
CCCC(C(=O)OCCN(CC)CC)(c1ccc(Cl)cc1)c1ccc(Cl)cc1.Cl | 91% | 87% | 7%
CN1CCCN(Cc2ccc(-c3cccc(NC(=O)c4cccc(Cl)c4)c3)cc2)CC1.O=C(O)C(F)(F)F | 100% | 32% | 33%
O=C(NC1CCN(Cc2ccccc2)CC1)c1ccc(-c2nc3cc(Cl)c(Cl)cc3[nH]2)s1 | 100% | 99% | 17%
Cc1cc(C(=O)CSc2nc3ccccc3n2-c2ccccc2)c(C)n1C1CCS(=O)(=O)C1 (stereo not given) | 92% | 0% | 0%
Cc1ccc(CN2CCC(C(=O)Nc3ccc(-c4cc5ccccc5[nH]4)cc3)CC2)o1 | 92% | 40% | 19%
Cc1cc(OCC2CCN(c3ccc(C(=O)NC4CC4)cn3)CC2)ccc1F | 94% | 95% | 6%
Cc1cc(NC(=O)Nc2ccc(Cl)cc2F)c2ccccc2n1 | 100% | 71% | 10%
Cc1c(-c2cccc(Br)c2)[nH]c2nc(N)nc(N)c12 | 100% | 61% | 8%
CN(C)Cc1ccc(-c2ccc3c(Nc4ccc(Oc5ccccc5)cc4)ccnc3c2)o1 | 100% | 100% | 10%
CN1CCN(c2ccnc3ccc(NC(=O)Nc4cccc5ccccc45)cc23)CC1 | 100% | 96% | 0%
COc1cccc(CNC(=O)c2cccc(-c3cccc(CN4CCC(N5CCCC5)CC4)c3)n2)c1.O=C(O)C(F)(F)F | 100% | 76% | 22%
Cc1cccc2nc(-c3cccc(-c4ccc(NC(=O)Nc5ccsc5)cc4)c3)[nH]c12 | 100% | 99% | 27%
CNCc1ccc(-c2ccc3ccnc(N)c3c2)cc1 | 94% | 98% | 46%
